High-throughput results (PubChem BioAssay)
Pf growth 48h – inhibits P. falciparum growth in the first generation, 48 h. 5.9% of 310,000 active. Potency, µM (top dose mostly 28.7 µM), for the others: at the top dose activity change, negative = inhibition, usual class: inhibitors. P. falciparum luciferase growth in erythrocytes, 48 h; further: potency means the concentration at half of the fitted maximal effect; on the % scale 0 is the no-effect control and ±100 the full control effect
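In quantitative HTS format, infected erythrocytes bearing luciferase-reporter parasites were treated for a single generation at 37 C. Luminescence after adding detection reagent served as the growth measure.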
Pf growth 96h – P. falciparum growth inhibition at 96 hour, primary screen for plastid delayed-death inhibitors; P. falciparum luciferase reporter growth, 96 h; Potency, µM (top dose mostly 28.7 µM), inactives show at the top dose activity change, negative = inhibition, hits mostly inhibitors; 6.9% of 320,000 active; further: potency means the concentration at half of the fitted maximal effect; on the % scale 0 is the no-effect control and ±100 the full control effect
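Compounds incubated with erythrocytes infected by luciferase-expressing P. falciparum (2% hematocrit, 0.05% parasitemia final) for 96 hours, 37 C in 5% CO2. Growth inhibition scored as decreased luciferase luminescence.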
Cycloheximide cs – counter-screen for Shiga toxin inhibitors: cycloheximide protein synthesis inhibition; cell reporter, cycloheximide protein synthesis inhibition counterscreen; max response, %; 12% of 300,000 active; in the data active means max response mostly above about 13%, no sharp cut-off; inactive means mostly below about 14%; further: read at 38.3 µM for the half of the compounds with a filed dose; 0% is about no effect
Shiga inhibitor – Shiga toxin inhibition. Vero cells, Shiga toxin protein synthesis inhibition reporter. inhibition, % at 38.7 µM. 9.2% of 290,000 active. AID 2315; in the data active means inhibition mostly above about 28%, no sharp cut-off; inactive means mostly below about 43%; further: 0% is about no effect
LmPK inh – blocks Leishmania mexicana pyruvate kinase activity; purified LmPK, Kinase-Glo ATP luminescence, 1 h; Q27686; AID 1721; 0.37% of 290,000 active; Potency, µM (top dose mostly 57.5 µM), for the others: at the top dose activity change, negative = inhibition, actives largely listed as inhibitors; further: potency means the concentration at half of the fitted maximal effect; on the % scale 0 is the no-effect control and ±100 the full control effect
Target sequence (Q27686 whole entry, looked up): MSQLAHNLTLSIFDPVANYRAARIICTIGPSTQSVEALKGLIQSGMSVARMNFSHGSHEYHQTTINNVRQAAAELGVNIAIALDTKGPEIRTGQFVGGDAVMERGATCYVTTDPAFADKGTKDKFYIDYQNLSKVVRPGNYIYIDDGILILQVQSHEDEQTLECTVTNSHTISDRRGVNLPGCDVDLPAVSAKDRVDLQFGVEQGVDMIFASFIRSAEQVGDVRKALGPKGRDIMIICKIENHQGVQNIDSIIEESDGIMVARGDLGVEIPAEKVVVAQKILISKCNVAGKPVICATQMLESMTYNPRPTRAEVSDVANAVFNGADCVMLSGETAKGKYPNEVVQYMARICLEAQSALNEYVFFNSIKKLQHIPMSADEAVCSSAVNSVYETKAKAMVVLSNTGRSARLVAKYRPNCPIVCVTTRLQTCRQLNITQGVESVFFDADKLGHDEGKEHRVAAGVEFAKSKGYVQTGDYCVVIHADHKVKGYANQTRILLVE
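ATP generated from ADP (0.1 mM) and PEP (0.5 mM) by 0.1 nM LmPK over 1 h at room temperature (pH 7.2 imidazole buffer) was detected by coupled luciferase luminescence. Values were normalized to uninhibited and no-enzyme wells.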
* hit, by the source's call; ? = inconclusive; · = not tested or not shown; [ ] = another dose, or the depositor's remark. Compounds with a hit are over-represented: about 22% of the library has one in this group of screens. Unless noted, the call rests on the fitted dose curve; in most records, active means well fitted inhibition curve with a large enough effect; inconclusive means small, poorly fitted or top-dose-only effect, or another doubt; inactive means no such curve, though single readings can be large or run the other way.

SMILES | Pf growth 48h | Pf growth 96h | Cycloheximide cs | Shiga inhibitor | LmPK inh
CCCCOc1ccc(C(=O)Oc2cccnc2)cc1 | 35% | ? | 1 | 9 | -8%
CCOc1ccc(OCc2ccc(C(=O)N3CCOCC3)cc2)cc1 | 75% | 69% | 36* | 44* | -3%
Cc1cc(=O)n2nc(N3CCCC(C(=O)NCCCN4CC(C)CC(C)C4)C3)sc2n1 (configuration not stated) | 7% | ? | -12 | -13 | -2%
O=C(CNC(=O)c1ccccc1)OC(C(=O)Nc1cc(C(F)(F)F)ccc1Cl)c1ccccc1 (configuration not stated) | · | 13µM* | -3 | -10 | 1%
CCOC(=O)CSc1nnc(NC(=O)CN2CCCCC2)s1 | ? | -3% | -6 | -2 | -5%
O=C(NCc1cccc(C(F)(F)F)c1)c1ccc(=O)[nH]c1 | 10% | 60% | -2 | 17 | 0%
COc1ccc(OCCOCCOc2ccc(C)cc2[N+](=O)[O-])cc1 | -7% | -30% | -2 | 23 | 0%
COc1cc(CNCc2ccccn2)ccc1OCc1ccc(Cl)cc1 | ? | -27% | 16 | 36 | 0%
O=C(NCc1ccncc1)c1ccc2nc(Cc3ccccc3F)oc2c1 | 15% | ? | 16* | 15 | -4%
Cc1onc(-c2ccccc2)c1C(=O)NC1CC1 | 46% | 6% | · | · | ·
CC(C)c1ccc(NC(=O)Nc2cnccn2)cc1 | 55% | 69% | 61* | 73* | -1%
O=C(O)Cc1c(O)ccc2ccccc12 | 5% | 15% | -3 | -20 | -1%
O=C(CCN1C(=O)c2ccccc2C1=O)C1=NN[C@@H]2C(=O)N(c3ccc4c(c3)OCO4)C(=O)[C@H]12 | 36% | 5% | 11 | 19 | 3%
NS(=O)(=O)c1ccc(CCNC(=O)c2cnccn2)cc1 | 15% | 32% | 3 | -2 | 0%
COc1ccc(C(C(=O)NC2CCCCC2)N(C(=O)c2cccs2)c2ccc3c(c2)OCO3)cc1 (configuration not stated) | ? | ? | -3 | -11 | 1%
O=c1cc2c(=O)oc3cc(O)c(O)oc3c2c(O)c1O | 5.2µM* | 8.3µM* | -3 | -6 | -18%
O=C(CCNC(=O)C1CCN(S(=O)(=O)c2ccc(F)cc2)CC1)Nc1nccs1 | -1% | ? | -2 | 1 | 0%
COc1ccc(-c2ccc(C(=O)O)c(=O)[nH]2)cc1 | 71% | 70% | -1 | -11 | -17%
CC1CCCC(NC(=O)C2COc3ccccc3O2)C1C (configuration not stated) | 19% | 3% | · | · | ·
Clc1ccc2nc(CSc3nncn3-c3ccccc3)cn2c1 | 53% | 31% | -1 | -2 | -1%
Cc1ccc(/C=C/C(=O)c2ccc(C)cc2)cc1 | 76% | 13% | 68* | 83* | -8%
C/C(=N\Nc1ccc(S(=O)(=O)N2CCCCC2)cn1)c1cccc(Br)c1 | 10µM* | ? | · | · | ·
CCN1CCN(Cc2ccc(NC(=O)Nc3cccs3)cc2)CC1 | 7% | -25% | 41* | 40* | -2%
Cc1c(C(=O)N2CCN(c3ccccn3)CC2)oc2ccccc12 | 8.3µM* | · | 20* | 67* | 14%
Cc1cc(OCC(O)CN2CCOCC2)cc(C)c1Cl (configuration not stated) | 4% | ? | -1 | · | 10%
SMILES | Pf growth 48h | Pf growth 96h | Cycloheximide cs | Shiga inhibitor | LmPK inh
CC(c1ccccn1)N(C)C(=O)c1ccc2nc(Cc3ccccc3F)oc2c1 (configuration not stated) | 12% | 0% | 53* | 72* | -6%
CCOC(=O)c1c(C)nc(-c2ccccc2)nc1NC(C)=O | 134% | ? | 17 | 85 | 4%
CC1Cc2ccccc2N1C(=O)c1nn(C)cc1Br (configuration not stated) | 18% | -19% | 9.3* | -2 | 1%
OCCNc1nc(Nc2cccc(O)c2)nc2ccccc12 | 2.3µM* | 0.1µM* | -3 | 13 | -2%
O=C(NCc1ccccc1)c1cccc(COc2ccccc2Cl)c1 | 84% | 170% | 61* | 120* | 3%
CCCCc1nnc(NC(=O)c2ccccc2OCc2c(C)noc2C)s1 | 9.3µM* | 0.93µM* | · | · | ·
Cc1cnc(C(=O)OC(C(=O)Nc2cc(C(F)(F)F)ccc2Cl)c2ccccc2)cn1 (configuration not stated) | 15µM* | 10µM* | -1 | -1 | -6%
O=C(Nc1nccs1)c1ccc2ccccc2n1 | 157% | 92% | 45* | 120* | -5%
COc1cc(Cl)c(NC2=CC(=O)C(=O)c3ccccc32)c(OC)c1 | 0.37µM* | ? | · | · | ·
COc1ccccc1C1=Nn2c(nnc2-c2cccc(OC)c2OC)SC1 | · | · | -2 | 16 | ·
CCOc1ccc(OCc2ccc(C(=O)N3CCCC(C)C3)cc2)cc1 (configuration not stated) | 75% | ? | 41* | 101* | 2%
O=C(COC(=O)c1ccc2c(c1)OCCO2)NC1CCCCC1 | 19% | 15% | · | · | ·
COc1ccc(NS(=O)(=O)c2cccs2)cc1S(=O)(=O)N1CCCCC1 | ? | 1% | · | · | ·
CCOc1cc(CNC(C)C)c(Cl)cc1OCC(=O)NCCc1ccccc1 | · | ? | -4 | -16 | -5%
COc1ccc(C(=O)Nc2cc(C(=O)NCCc3ccccc3)ccc2Cl)cc1 | -2% | · | 29* | 35 | 4%
CCOP(=O)(OCC)c1ccc2c(c1)C(=O)c1ccccc1CC2 | -3% | 4.1µM* | · | · | ·
Cc1ccc(S(=O)(=O)Nc2ccc(C(=O)Nc3ccncc3)cc2)cc1 | -26% | 10µM* | -2 | -9 | 5%
Cc1ccc(/C=C/C(=O)NCCCn2ccnc2)cc1 | ? | 35% | -3 | -13 | 0%
COc1ccccc1C(=O)NCCC(=O)NCc1ccncc1 | -16% | -17% | · | · | ·
CCCCOc1ccc(C(=O)Nc2ccncc2)cc1 | ? | -11% | 26* | 94* | -11%
O=C(Nc1nc(-c2ccccn2)cs1)c1cc2ccccc2o1 | ? | ? | 42* | 58* | -7%
Cc1ccc(Oc2nc(-c3cccnc3)nc3ccccc23)c([N+](=O)[O-])n1 | -4% | 5% | 12 | -14 | 6%
COC(=O)[C@H]1[C@H]2C[C@@H]3c4[nH]c5ccccc5c4CCN3C[C@H]2C[C@@H](OC(=O)c2cc(OC)c(OC)c(OC)c2)[C@@H]1OC | 0.38µM* | 5% | · | · | ·
